molecular target: Pro-neuregulin-1, membrane-bound isoform (Homo sapiens) (UniProt Q02297); experiment: NRG1 binders on small-molecule microarrays, primary screen, psychiatric disease protein project, biochemical, small-molecule microarray, fluorescence 635/667 (AID 1075); conditions: NRG1 binding, 635 nm fluorescence, higher = more signal;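 note: score combines 667 nm spot fluorescence with signal to noise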
Sequence (Q02297 whole entry, looked up, canonical isoform): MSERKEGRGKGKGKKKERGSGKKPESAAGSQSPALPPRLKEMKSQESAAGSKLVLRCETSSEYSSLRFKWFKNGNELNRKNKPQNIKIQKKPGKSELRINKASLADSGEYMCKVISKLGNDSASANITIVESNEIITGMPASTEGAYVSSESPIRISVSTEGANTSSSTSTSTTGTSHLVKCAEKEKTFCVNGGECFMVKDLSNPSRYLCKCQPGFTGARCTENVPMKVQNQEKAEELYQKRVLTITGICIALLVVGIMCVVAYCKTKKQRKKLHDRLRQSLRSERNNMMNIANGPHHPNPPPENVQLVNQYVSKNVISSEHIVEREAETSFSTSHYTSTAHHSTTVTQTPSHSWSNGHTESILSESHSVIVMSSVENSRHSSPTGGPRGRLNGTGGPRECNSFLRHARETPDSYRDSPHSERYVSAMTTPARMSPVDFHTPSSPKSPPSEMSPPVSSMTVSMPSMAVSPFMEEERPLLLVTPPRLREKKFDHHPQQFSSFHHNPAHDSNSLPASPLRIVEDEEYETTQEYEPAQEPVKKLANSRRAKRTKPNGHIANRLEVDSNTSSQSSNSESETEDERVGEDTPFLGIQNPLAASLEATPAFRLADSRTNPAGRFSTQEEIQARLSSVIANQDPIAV

Structure (SMILES) | composite z-score
O=C1O[C@@H](c2ccccc2)[C@@H](c2ccccc2)N2[C@@H](c3ccc(O)cc3)[C@]3(C(=O)Nc4ccc(C#CC5=CCCCC5)cc43)[C@@H](C(=O)N3CCN(c4ncccn4)CC3)[C@H]12 | 0.901
CC(C)C[C@@H]1NC(=O)[C@H]2C[C@@H](C(=O)NCCCCCC[N+](C)(C)C)[C@@H](c3cccc(OCCO)c3)N2C1=O | -0.0252
CCOC(=O)C[C@H]1[C@H](OC(=O)c2ccccc2-c2ccccc2)[C@@H](NC(=O)c2ccc3ccccc3n2)c2cc(OCCCO)ccc2N1C(=O)c1ccc2ccccc2n1 | 0.189
C[C@H]1C2=C3C(CC[C@H]4C(OCc5ccc(F)cc5C(F)(F)F)OC[C@](C)([C@@H]34)N(C(=O)OC(C)(C)C)C2)C(CO)C1CO (stereo not given in full) | 1.76
CCOc1cc(C(O)C2C=CC3C(=O)N(C)C(=O)C3N2N2CCCCC2)ccc1O (stereo not given) | 1.45
C=C(COC)/C(=C/C[C@@H](OC(=O)c1ccncc1)c1cccc(OCCO)c1)c1cnc2ccccc2c1 | 1.14
C=C(CCCC)/C(=C/C[C@@H](OC(C)=O)c1ccc(CO)o1)c1cc(C(=O)OC)ccc1OC | 1.01
CC(C)(C)OC(=O)CC[C@]1(C(=O)NCCN2CCOCC2)N=C(c2ccc(OCCCO)cc2)O[C@H]1c1ccccc1N=[N+]=[N-] | 1.72
Cc1ccc(S[C@]2(C(=O)NCC(F)(F)F)CC(=O)N(Cc3ccccc3)[C@@H]2c2ccc(CO)cc2)cc1 | 0.248
COc1ccc(C#Cc2ccc3c(c2)[C@]2(C(=O)N3)[C@H](C(=O)N3CCc4cc(OC)c(OC)cc4C3)[C@H]3C(=O)O[C@H](c4ccccc4)[C@H](c4ccccc4)N3[C@@H]2c2ccc(O)cc2)cc1 | 1.27
CN1C(=O)[C@@]2(CCS(=O)(=O)c3ccccc3)N=C(c3ccc(OCCCO)cc3)O[C@H]2c2ccccc21 | 1.59
CC(C)C(=C=CC[C@@H](O)c1ccccc1OCCO)C[C@@H](O)COCc1ccccc1 | 1.13
COc1ccc(C(O)C2C=CC3C(=O)N(Cc4ccccc4)C(=O)C3N2n2cnnc2)c2ccccc12 (stereo not given) | 1.81
CCOC(=O)C[C@H]1[C@H](OC(=O)c2ccccc2-c2ccccc2)[C@@H](NC(=O)CC(C)C)c2cc(OCCCO)ccc2N1C(=O)c1ccc2ccccc2n1 | -0.121
C=CC[C@H](OC(=O)Nc1ccc(OC)cc1)c1ccc(O)c2ccccc12 | 0.473
COc1ccc(C(O)C2C=CC3C(=O)N(c4ccccc4)C(=O)C3N2Nc2ccccc2)cc1OCc1ccccc1 (stereo not given) | 1.48
O=C1NC(=O)C2C1C=CC(C(O)c1cc(C(F)(F)F)cc(C(F)(F)F)c1)N2Nc1ccc(Cl)cc1Cl (stereo not given) | 1.45
C=CCC(OC(C)=O)[C@@H]1[C@@H](N(Cc2cc3ccccc3o2)C(=O)Cc2ccc(F)cc2)c2cc(OCCCO)ccc2N1C(=O)c1ccc2ccccc2n1 (stereo not given in full) | -0.137

Structure (SMILES) | composite z-score
COCCOC(=O)N1C(=O)[C@@]2(c3cc(C#CC4=CCCCC4)ccc31)[C@H](c1ccc(O)cc1)N1[C@H](c3ccccc3)[C@H](c3ccccc3)OC(=O)[C@H]1[C@@H]2C(=O)Nc1nc2ccccc2s1 | 0.896
COCCOC(=O)N1C(=O)[C@@]2(c3cc(C#CC4(O)CCCCCC4)ccc31)[C@H](C(N)=O)[C@H]1C(=O)O[C@H](c3ccccc3)[C@H](c3ccccc3)N1[C@@H]2c1ccc(O)cc1 | 0.446
COC(=O)[C@H](Cc1ccccc1)N1CC(/C=C/C2CC2)=C[C@@H]1[C@@H](O)Cc1ccccc1 | 0.947
C=C(/C(=C/C[C@@H](OC(=O)c1ccncc1)c1ccccc1OCCO)c1cc(C(=O)OC)ccc1OC)C(C)C | 0.878
COc1cc(CO)cc(I)c1O[C@H]1C=C(C(=O)NCCO)C[C@@H](N(Cc2ccc(F)cc2)C(=O)C2CCCO2)[C@@H]1O (stereo not given in full) | -0.0002
NC(=O)NCC#Cc1ccc2c(c1)[C@]1(C(=O)N2)[C@H](c2ccc(O)cc2)N2[C@H](c3ccccc3)[C@H](c3ccccc3)OC(=O)[C@H]2[C@@H]1C(=O)Nc1nc2ccccc2s1 | 0.434
CCOC(=O)C1=CC[C@@H](c2cc(Cl)ccc2Cl)N(S(=O)(=O)c2ccc(C)cc2)[C@H]1c1ccc(OC)cc1 | -0.362
COc1ccc(NN2C(C(O)c3ccccn3)C=CC3C(=O)N(C4CCCCC4)C(=O)C32)cc1 (stereo not given) | 1.36
COc1ccc([Si](C)(C)[C@H]2[C@H](CCO)O[C@@]3(C(=O)N(Cc4cccc(N5CCCCC5=O)c4)c4ccccc43)[C@@H]2C)cc1 | 0.652
CCCC[C@@H]1C[C@H]1[C@@H](NC(=O)c1cccnc1)c1ccc(-c2ccccc2)cc1 | -0.401
C=CCNC(=O)[C@@H]1[C@H]2C(=O)O[C@H](c3ccccc3)[C@H](c3ccccc3)N2[C@H](c2ccc(OCCO)cc2)[C@@]12C(=O)N(C(=O)OCCOC)c1ccc(C#CC3=CCCCC3)cc12 | 1.33
CC(C)NC(=O)[C@@]1(C)c2ccccc2C(=O)N(C(C)C)[C@H]1c1ccc(CO)cc1 | 0.493
COCCOC(=O)N1C(=O)[C@@]2(c3cc(C#CC4(O)CCCCCC4)ccc31)[C@H](c1ccccc1OCCO)N1[C@H](c3ccccc3)[C@H](c3ccccc3)OC(=O)[C@H]1[C@@H]2C(N)=O | 0.102
O=C1c2ccccc2[C@](Cc2ccccc2I)(C(=O)NCc2ccccc2)[C@H](c2ccc(CO)cc2)N1C1CCCCC1 | 1.76
COC(=O)[C@@]1(Cc2ccc(OC)cc2)[C@H]2c3cc(C(=O)N(C)C)n(Cc4ccccc4)c3C[C@H]2CN1C(=O)c1ccccc1 | 1.11
COC(=O)[C@]1(CCS(=O)(=O)c2ccccc2)N=C(c2ccc(OCCCO)cc2)O[C@@H]1c1ccccc1CN=[N+]=[N-] | 0.959
CC(C)(C)OC(=O)CC[C@]1(C(=O)N2CCOCC2)N=C(c2ccc(OCCCO)cc2)O[C@H]1c1ccccc1 | 0.526
